# Results taken from ChEMBL document CHEMBL5606458, “ASAP - ZIKV NS2B-NS3 protease fluorescence single point” (2024).
# The campaign covered roughly 2,700 compounds. About 160 (5.9%) showed an effect of 50% or more. Many of the other results were omitted from the sample, so strong results are more common in it than they were.
# Target: Nonstructural protein 3 (Zika virus) (UniProt A0A024AXB9)
# Sequence (A0A024AXB9 as listed by the source): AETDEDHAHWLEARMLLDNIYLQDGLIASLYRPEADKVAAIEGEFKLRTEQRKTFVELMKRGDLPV
smiles,measurement,setting,value
O[C@H]1CCCN(Cc2c[nH]c3ccccc23)C1,inhibition,"PRVABC59, Concentration 49.5 uM, Number of replicates 2.0, Standard deviation 18.69396289412785 %",21%
same,inhibition,"PRVABC59, Concentration 99.01 uM, Number of replicates 2.0, Standard deviation 0.9286103864725214 %",13.9%
same,inhibition,"PRVABC59, Concentration 198.0 uM, Number of replicates 2.0, Standard deviation 2.4132961769541357 %",24.7%
c1cc(CN2CCC(c3c[nH]c4ncccc34)CC2)c2[nH]ccc2c1,inhibition,"PRVABC59, Concentration 49.5 uM, Number of replicates 2.0, Standard deviation 0.810920201040277 %",22.9%
same,inhibition,"PRVABC59, Concentration 99.01 uM, Number of replicates 2.0, Standard deviation 0.8653267248460199 %",30.1%
same,inhibition,"PRVABC59, Concentration 198.0 uM, Number of replicates 2.0, Standard deviation 1.207313671508752 %",32%
O=C1NCc2ccccc2C12CCN(CCn1cc(-c3ccccc3)cn1)CC2,inhibition,"PRVABC59, Concentration 49.5 uM, Number of replicates 2.0, Standard deviation 2.8974171324862783 %",-1.24%
same,inhibition,"PRVABC59, Concentration 99.01 uM, Number of replicates 2.0, Standard deviation 3.3976160570541145 %",2.72%
same,inhibition,"PRVABC59, Concentration 198.0 uM, Number of replicates 2.0, Standard deviation 1.9883423160607387 %",8.7%
CCn1ccnc(N2CC[C@H](c3ccncc3)C2)c1=O,inhibition,"PRVABC59, Concentration 50.0 uM, Number of replicates 2.0, Standard deviation 13.086126440978003 %",15.5%
same,inhibition,"PRVABC59, Concentration 100.0 uM, Number of replicates 2.0, Standard deviation 1.9353273126054316 %",11.2%
same,inhibition,"PRVABC59, Concentration 200.0 uM, Number of replicates 2.0, Standard deviation 4.176368308171179 %",19%
Cc1nc([C@H]2CCCNC2)[nH]c1C(=O)Nc1ccccn1,inhibition,"PRVABC59, Concentration 49.5 uM, Number of replicates 2.0, Standard deviation 0.17090445918731104 %",8.49%
same,inhibition,"PRVABC59, Concentration 99.01 uM, Number of replicates 2.0, Standard deviation 0.26430592158490923 %",17.8%
same,inhibition,"PRVABC59, Concentration 198.0 uM, Number of replicates 2.0, Standard deviation 0.13314627771815937 %",30.2%
c1cc(CN2CCC(c3c[nH]c4cccnc34)CC2)c2cn[nH]c2c1,inhibition,"PRVABC59, Concentration 49.5 uM, Number of replicates 2.0, Standard deviation 0.9568639478402843 %",4.4%
same,inhibition,"PRVABC59, Concentration 99.01 uM, Number of replicates 2.0, Standard deviation 0.8012763277514082 %",10%
same,inhibition,"PRVABC59, Concentration 198.0 uM, Number of replicates 2.0, Standard deviation 3.635563550314553 %",17.8%
c1ccc2c(CN3CC[C@H](c4c[nH]c5ccccc45)C3)c[nH]c2c1,inhibition,"PRVABC59, Concentration 50.0 uM, Number of replicates 2.0, Standard deviation 0.9766631885715499 %",20.3%
same,inhibition,"PRVABC59, Concentration 100.0 uM, Number of replicates 2.0, Standard deviation 0.28966551174652017 %",37.5%
same,inhibition,"PRVABC59, Concentration 200.0 uM, Number of replicates 2.0, Standard deviation 1.348359280162217 %",55.9%
c1cc(CN2CCC(c3c[nH]c4cccnc34)CC2)c2[nH]ncc2c1,inhibition,"PRVABC59, Concentration 49.5 uM, Number of replicates 2.0, Standard deviation 1.1670691631522456 %",7.96%
same,inhibition,"PRVABC59, Concentration 99.01 uM, Number of replicates 2.0, Standard deviation 0.8238130905871536 %",15.7%
same,inhibition,"PRVABC59, Concentration 198.0 uM, Number of replicates 2.0, Standard deviation 0.8191324301789277 %",25.9%
c1cnc2c(CN3CCC(c4c[nH]c5cccnc45)CC3)c[nH]c2c1,inhibition,"PRVABC59, Concentration 49.5 uM, Number of replicates 2.0, Standard deviation 0.7260748860651783 %",51.4%
same,inhibition,"PRVABC59, Concentration 99.01 uM, Number of replicates 2.0, Standard deviation 0.6197542344872328 %",66.3%
same,inhibition,"PRVABC59, Concentration 198.0 uM, Number of replicates 2.0, Standard deviation 0.45379950118904117 %",74.9%
CCn1ccc2cc(CN3CCC(c4c[nH]c5cccnc45)CC3)ccc21,inhibition,"PRVABC59, Concentration 49.5 uM, Number of replicates 2.0, Standard deviation 2.8809639300582925 %",3.93%
same,inhibition,"PRVABC59, Concentration 99.01 uM, Number of replicates 2.0, Standard deviation 1.8463057507050853 %",15.6%
same,inhibition,"PRVABC59, Concentration 198.0 uM, Number of replicates 2.0, Standard deviation 0.9205600012321524 %",34.4%
c1ccc2c(CN3CCC[C@H](c4c[nH]c5ccccc45)C3)c[nH]c2c1,inhibition,"PRVABC59, Concentration 50.0 uM, Number of replicates 2.0, Standard deviation 1.0176784784936235 %",17.6%
same,inhibition,"PRVABC59, Concentration 100.0 uM, Number of replicates 2.0, Standard deviation 1.399627381040445 %",30%
same,inhibition,"PRVABC59, Concentration 200.0 uM, Number of replicates 2.0, Standard deviation 0.26403213565698247 %",45.3%
CCn1ccnc(N2CCC(c3c[nH]c4ccccc34)CC2)c1=O,inhibition,"PRVABC59, Concentration 49.5 uM, Number of replicates 2.0, Standard deviation 0.010362729937070537 %",13.2%
same,inhibition,"PRVABC59, Concentration 99.01 uM, Number of replicates 2.0, Standard deviation 0.987094027815814 %",22.1%
same,inhibition,"PRVABC59, Concentration 198.0 uM, Number of replicates 2.0, Standard deviation 0.3108960594532158 %",8.34%
c1ccc2c(CN3CCC(c4c[nH]c5cccnc45)CC3)n[nH]c2c1,inhibition,"PRVABC59, Concentration 49.5 uM, Number of replicates 2.0, Standard deviation 0.6456276790258886 %",55.4%
same,inhibition,"PRVABC59, Concentration 99.01 uM, Number of replicates 2.0, Standard deviation 0.2001199802254866 %",70.2%
same,inhibition,"PRVABC59, Concentration 198.0 uM, Number of replicates 2.0, Standard deviation 0.3311541950710681 %",79.4%
c1ccc2c([C@H]3CCN(CC4CCOCC4)C3)c[nH]c2c1,inhibition,"PRVABC59, Concentration 49.5 uM, Number of replicates 2.0, Standard deviation 2.5997737280788282 %",6.89%
same,inhibition,"PRVABC59, Concentration 99.01 uM, Number of replicates 2.0, Standard deviation 3.698865419379611 %",11.8%
same,inhibition,"PRVABC59, Concentration 198.0 uM, Number of replicates 2.0, Standard deviation 1.139250220086327 %",22.2%
CCOc1cc(COc2cccnc2F)nc(N2CCNCC2)n1,inhibition,"PRVABC59, Concentration 49.5 uM, Number of replicates 2.0, Standard deviation 1.6064643888068098 %",4.13%
same,inhibition,"PRVABC59, Concentration 99.01 uM, Number of replicates 2.0, Standard deviation 0.9927585642556782 %",12.5%
same,inhibition,"PRVABC59, Concentration 198.0 uM, Number of replicates 2.0, Standard deviation 0.42007662758371656 %",31.7%
O=C(Cn1ccc2cccnc21)N1CC[C@H](c2c[nH]c3ccccc23)C1,inhibition,"PRVABC59, Concentration 49.5 uM, Number of replicates 2.0, Standard deviation 2.6403237167933415 %",8.06%
same,inhibition,"PRVABC59, Concentration 99.01 uM, Number of replicates 2.0, Standard deviation 2.1942883394495833 %",14.3%
same,inhibition,"PRVABC59, Concentration 198.0 uM, Number of replicates 2.0, Standard deviation 1.481657960884592 %",24.1%
N[C@H]1CC[C@@H](NC(=O)[C@@H](NC(=O)OCc2ccccc2)c2ccc(OCc3ccccc3)cc2)C1,inhibition,"PRVABC59, Concentration 49.5 uM, Number of replicates 2.0, Standard deviation 1.7270227515739174 %",10.7%
same,inhibition,"PRVABC59, Concentration 99.01 uM, Number of replicates 2.0, Standard deviation 1.537724733346876 %",44.6%
same,inhibition,"PRVABC59, Concentration 198.0 uM, Number of replicates 2.0, Standard deviation 0.3345151533587208 %",79.2%
O=C(N[C@@H](C(=O)NC1CCNCC1)c1ccc(OCc2ccccc2)cc1)OCc1ccccc1,inhibition,"PRVABC59, Concentration 49.5 uM, Number of replicates 2.0, Standard deviation 1.3674946237357393 %",8.84%
same,inhibition,"PRVABC59, Concentration 99.01 uM, Number of replicates 2.0, Standard deviation 2.2060968748779715 %",27.2%
same,inhibition,"PRVABC59, Concentration 198.0 uM, Number of replicates 2.0, Standard deviation 0.9505739521685185 %",59.8%
N[C@@H]1CC[C@H](NC(=O)[C@@H](NC(=O)OCc2ccccc2)c2ccc(OCc3ccccc3)cc2)C1,inhibition,"PRVABC59, Concentration 49.5 uM, Number of replicates 2.0, Standard deviation 0.3008027321718269 %",7.24%
same,inhibition,"PRVABC59, Concentration 99.01 uM, Number of replicates 2.0, Standard deviation 0.0103741938798655 %",43%
same,inhibition,"PRVABC59, Concentration 198.0 uM, Number of replicates 2.0, Standard deviation 1.7866649254890776 %",79.8%
N[C@H]1CC[C@H](NC(=O)[C@@H](NC(=O)OCc2ccccc2)c2ccc(OCc3ccccc3)cc2)C1,inhibition,"PRVABC59, Concentration 49.5 uM, Number of replicates 2.0, Standard deviation 1.2628524282528915 %",15.2%
same,inhibition,"PRVABC59, Concentration 49.5 uM, Number of replicates 2.0, Standard deviation 5.748962140815482 %",7.84%
same,inhibition,"PRVABC59, Concentration 99.01 uM, Number of replicates 2.0, Standard deviation 1.1046736199175657 %",52.6%
same,inhibition,"PRVABC59, Concentration 99.01 uM, Number of replicates 2.0, Standard deviation 4.807656617809298 %",46.8%
same,inhibition,"PRVABC59, Concentration 198.0 uM, Number of replicates 2.0, Standard deviation 0.1296531469135765 %",80.8%
same,inhibition,"PRVABC59, Concentration 198.0 uM, Number of replicates 2.0, Standard deviation 1.4858618561424626 %",83.4%
